Source: PubChem BioAssay AID1345082 (National Center for Advancing Translational Sciences (NCATS), 2018)
Hit rate of the full screen: of about 94,000 compounds, about 4,000 (4.3%) were called active. Inconclusive results (about 29%) are left out. Calls come from the whole dose curve; as a rule, active = well fitted inhibition curve with a large enough effect; inconclusive = small, poorly fitted or top-dose-only effect; inactive = no such curve, though single readings can be large or run the other way. For the sample, actives were picked, then their nearest neighbours and some compounds at random.
% is set by controls: 0 for no effect and ±100 for the full control effect; potency is the fitted concentration of half-maximal effect.

Experiment: Cytotoxic Profiling in NIH 3T3 Cell Line of Diverse Libraries Using Quantitative High-Throughput Screening; note: nearly all actives have a fitted effect of over 55% in size
Details: NIH 3T3 viability, CellTiter-Glo ATP luminescence, 48-72 h; series mostly up to 96.7 µM; activity change, negative = cytotoxicity: at the top concentration
How it was run: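 Cytotoxicity is measured as loss of cellular ATP: NIH 3T3 cells (400/well) are exposed to compound for 48 or 72 hr at 37 °C, then CellTiter-Glo luminescence is imaged after 10 min at room temperature.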
For CCOc1ccc(-c2noc(-c3ncn4c3COC(c3ccc(OC)cc3)C4)n2)cc1 (stereo not given), the “activity change, negative = cytotoxicity” value was -16.5% (inactive). With CN(CC1CCOCC1)C(=O)c1ccc(Cl)cc1 the “activity change, negative = cytotoxicity” value was -0.189% (inactive). With O=C(Nc1ccccc1)C1CN(S(=O)(=O)c2cccnc2)CC12CCCCC2 (stereo not given) the “activity change, negative = cytotoxicity” value was -17.4% (inactive). With CN1C[C@@H](NC(=O)c2ccccc2)C[C@H]1c1nc(-c2ccccc2)no1 the “activity change, negative = cytotoxicity” value was -17.1% [at 174 µM] (inactive). For Cc1ccc(CN2CCC3(Cc4ccccc4CNC3=O)C2)cc1 (stereo not given), the “activity change, negative = cytotoxicity” value was -26.8% (inactive). For CN(Cc1ccccc1)Cc1cn([C@H]2CO[C@H]3[C@@H]2OC[C@@H]3NS(C)(=O)=O)nn1, the “activity change, negative = cytotoxicity” value was -3.96% [at 174 µM] (inactive). In the case of Cc1cc(=O)n(CC(=O)NCCc2ccc(Cl)cc2)c(N2CCc3ccccc3C2)n1, the Potency is reported as 25.1 µM (active). In the case of CCC(CC)C(=O)NC1CCN(c2cnn(CCOC)c(=O)c2)CC1, the “activity change, negative = cytotoxicity” value is reported as -18.5% (inactive). For CN(C)c1ccc(CN2CCOC[C@H]2c2ncc(-c3cccc(F)c3)[nH]2)cc1, the “activity change, negative = cytotoxicity” value was -27.2% [at 138 µM] (inactive). For O=C(CN1CCCC1=O)NCC1Cn2cccc2C(=O)N1Cc1ccccc1 (stereo not given), the “activity change, negative = cytotoxicity” value was -0.873% (inactive). For COCCNC(=O)c1ccc2nnc(-c3cccc(C(F)(F)F)c3)n2c1, the “activity change, negative = cytotoxicity” value was -16.9% (inactive). For O=C(NCCc1ccccc1)c1ccc2c(c1)OCCN(CCC(F)(F)F)C2, the “activity change, negative = cytotoxicity” value was -8.88% [at 138 µM] (inactive). In the case of Cc1ccc(-c2cccc(CN3CCCC3C(=O)NCc3ccc(C(F)(F)F)cc3)c2)cc1Cl (stereo not given), the Potency is reported as 31.6 µM (active). With CC(=O)N1CCCN(C(=O)C2CCCCN2Cc2ccc(-c3ccsc3)cc2)CC1 (stereo not given) the “activity change, negative = cytotoxicity” value was -22.7% (inactive). In the case of CNC(=O)[C@H]1C[C@H](Oc2cccnc2)CN1C(=O)c1ccccc1, the “activity change, negative = cytotoxicity” value is reported as -6.57% (inactive). With COc1ccccc1N1CCCc2ncc(C(=O)N3CCCC[C@@H]3c3ccccc3)cc21 the Potency was 70.8 µM (active). With Cc1cc(C(=O)N2CCn3nc(C(=O)Nc4ccccc4)cc3C2)cc(=O)[nH]1 the “activity change, negative = cytotoxicity” value was -5.94% (inactive). With O=C(Cc1cccc(Cl)c1)N1CCC(c2nn(-c3ccc(Cl)cc3)c(=O)[nH]2)CC1 the Potency was 44.7 µM (active). With Cc1nc(C)c(C(=O)N2CCC(Oc3ccccc3-c3nc(-c4ccccc4)no3)C2)s1 (stereo not given) the Potency was 39.8 µM (active). For O=C(NC1CCCC1)N1CCC(c2noc(-c3ccccc3)n2)C1 (stereo not given), the Potency was 39.8 µM (active). For Cc1nn2c(c1-c1ccnn1C(C)C)N(CC1CCOCC1)CCC2, the Potency was 31.6 µM (active). In the case of Cc1ccc(Cl)cc1NC(=O)CN1C(=O)NC(c2ccc(Cl)cc2)C2=C1COC2=O (stereo not given), the Potency is reported as 35.5 µM (active). In the case of COc1ccc(O[C@H]2COCCN(Cc3nccn3C)C2)cc1, the “activity change, negative = cytotoxicity” value is reported as -12.7% [at 138 µM] (inactive). With COC1CN(c2cccc(F)c2)C12CCN(C1CCOCC1)CC2 (stereo not given) the “activity change, negative = cytotoxicity” value was -18% (inactive). With COc1cccc2c1CCN=C2C[C@H]1CN(C(=O)C(C)(C)C)CC[C@H]1CC(=O)O the “activity change, negative = cytotoxicity” value was -20.9% [at 174 µM] (inactive). For O=C(C1CCCCC1)N1CCCC(n2cc(-c3nc(-c4ccccc4)no3)nn2)C1 (stereo not given), the “activity change, negative = cytotoxicity” value was -29.6% (inactive). With Cc1ccc2c(n1)N(C)[C@H](CO)CCN(Cc1cccc(Cl)c1)C2 the “activity change, negative = cytotoxicity” value was -25.8% [at 174 µM] (inactive). In the case of O=C(CCCc1ccccc1)Nc1ccnn1C1CCN(C(=O)CCn2cncn2)CC1, the “activity change, negative = cytotoxicity” value is reported as -8.17% (inactive). In the case of Cc1cn2nc(C(=O)Nc3ccc(F)cc3F)cc2c(N(C)Cc2ccccc2)n1, the “activity change, negative = cytotoxicity” value is reported as -25.5% (inactive). For Cc1ccc(C2Cn3nnc(C(=O)N4CCC(C(=O)NCc5cccnc5)CC4)c3CO2)cc1 (stereo not given), the “activity change, negative = cytotoxicity” value was -2.07% (inactive). For Cc1nc(N2CCC(NC(=O)c3cnccn3)CC2)cc(C(F)(F)F)n1, the “activity change, negative = cytotoxicity” value was -1.41% (inactive). For CNc1nc(C(=O)NCc2ccc3[nH]c(-c4ccc(F)cc4)c(C)c3c2)cs1, the Potency was 50.1 µM (active). For CC(C)N1CC2(C1)C(=O)N(Cc1cccc(Cl)c1)C(=O)[C@@H]1C[C@@H](O)CN12, the “activity change, negative = cytotoxicity” value was -3.82% [at 174 µM] (inactive). With COCCN1C(=O)c2cccn2CC1CNC(=O)c1cc2ccccc2[nH]1 (stereo not given) the “activity change, negative = cytotoxicity” value was -6.67% (inactive). In the case of CCOc1cc(C)c(CN2C[C@@H](CN(C)C)C[C@H](CO)C2)cc1C(C)C, the Potency is reported as 31.6 µM (active). With CN(C)Cc1cn(C[C@H]2C[C@@H](NS(=O)(=O)c3ccccc3)[C@H](O)[C@@H]2O)nn1 the “activity change, negative = cytotoxicity” value was -5.32% [at 174 µM] (inactive). With COc1ccc(OC2CCN(C(C)=O)CC2)c(C(=O)N(C)Cc2ccc3nccnc3c2)c1 the “activity change, negative = cytotoxicity” value was -21.1% (inactive). With Cc1cc(C)c(-c2nc3ncccc3[nH]2)[nH]1 the “outcome” value was “inactive”. For N#Cc1cccc(CN2CCc3nc(N4CCc5ccccc5C4)[nH]c(=O)c3CC2)c1, the “outcome” value was “inactive”. In the case of CCNC(=O)O[C@@H]1CO[C@H]2[C@@H]1OC[C@@H]2NC(=O)c1cccc(C(=O)OC)c1, the “activity change, negative = cytotoxicity” value is reported as 1.15% [at 174 µM] (inactive). In the case of CC(=O)N1Cc2ccccc2CC2(CCN(Cc3cccnc3)CC2)C1, the “activity change, negative = cytotoxicity” value is reported as 3.26% (inactive). With O=C(NC1CCCN(Cc2ccc(-c3cncnc3)cc2)C1)C1CCCC1 (stereo not given) the “activity change, negative = cytotoxicity” value was -24.3% (inactive). For O=C(NC1CC1)C1CCCN(c2nc3ncccc3o2)C1 (stereo not given), the “activity change, negative = cytotoxicity” value was -5.51% [at 138 µM] (inactive). In the case of O=C(C[C@@H]1O[C@H](CNC(=O)C2CC2)[C@@H](O)[C@H]1O)NCCN1CCOCC1, the “activity change, negative = cytotoxicity” value is reported as 2.3% [at 174 µM] (inactive). For COCCCNC(=O)c1ccc2oc(-c3ccc(OC)nc3)nc2c1, the “outcome” value was “inactive”. For COCCN1C(=O)CS(=O)(=O)C12CCN(C(=O)c1ccc(OC)cc1)CC2, the “activity change, negative = cytotoxicity” value was -5.73% (inactive). For Cn1cnc(S(=O)(=O)N[C@H]2CCN(C(=O)CSCC(=O)O)[C@H](C(=O)N[C@H](Cc3ccccc3)C(N)=O)C2)c1, the “activity change, negative = cytotoxicity” value was 0.91% (inactive). With O=C(c1ccc(F)c(F)c1)N1CCN(C2CCN(CCc3ccccc3)C2=O)CC1 (stereo not given) the “activity change, negative = cytotoxicity” value was -8.32% (inactive). For COc1ccccc1N1CCN(C(=O)CCc2conc2-c2ccccc2F)CC1, the “activity change, negative = cytotoxicity” value was -8.02% (inactive). For O=C(NCCc1noc(C2CCCC2)n1)c1cc(F)c(F)cc1Cl, the “activity change, negative = cytotoxicity” value was -30.7% (inactive). In the case of COc1ccc(CN2CCc3oc(C)c(C(=O)NCCN4CCCC4)c3C2)cc1, the “activity change, negative = cytotoxicity” value is reported as -16.9% (inactive). In the case of CN1CCCN(C(=O)c2ccccc2OC(F)(F)F)c2ccccc21, the “activity change, negative = cytotoxicity” value is reported as -29.8% (inactive). For Cc1ccccc1N1Cc2c(NCC(C)C)ncnc2N(C)CC1=O, the “activity change, negative = cytotoxicity” value was -1.61% (inactive). For COc1cc(F)ccc1-c1ccnc2nc(C(C)C)nn12, the “activity change, negative = cytotoxicity” value was -24.5% (inactive). With CNC(=O)C1CCN(c2nccc(Nc3ccccc3F)n2)CC1 the “activity change, negative = cytotoxicity” value was -43.4% [at 138 µM] (inactive). With COCCNC(=O)C[C@@H]1C[C@H]2O[C@H](CNC3CCN(C)CC3)[C@@H](O)[C@H]2O1 the “activity change, negative = cytotoxicity” value was -0.707% [at 174 µM] (inactive). In the case of CC(C)OCCCNC(=O)C1Cn2cccc2C(=O)N1C (stereo not given), the “activity change, negative = cytotoxicity” value is reported as -7.69% (inactive). In the case of O=C1CC(c2ccccc2)N(C(=O)CNC(=O)C2CCC2)CCCCCN1 (stereo not given), the “activity change, negative = cytotoxicity” value is reported as -5.49% (inactive). For CC(=O)NC1CC2(CCN(C(=O)Cc3c[nH]c4ccccc34)CC2)c2ccccc21 (stereo not given), the “activity change, negative = cytotoxicity” value was -2.64% (inactive). With Cc1cc(C(=O)N2CC[C@@H]3CN(Cc4ccccc4)[C@@H]3C2)nn1C the “activity change, negative = cytotoxicity” value was 3.88% (inactive). With CCn1nccc1C(=O)N1CCCCCC1c1nc(C2CC2)no1 (stereo not given) the “activity change, negative = cytotoxicity” value was -20.5% (inactive). In the case of CC(C)c1noc(-c2ccn3c(CNC(=O)c4ccc5ccccc5n4)nnc3c2)n1, the “activity change, negative = cytotoxicity” value is reported as 0.0071% (inactive). In the case of O=C(NCCc1ccccn1)c1ccc2c(c1)OCCN(c1ccccc1)C2, the “activity change, negative = cytotoxicity” value is reported as -16.9% [at 138 µM] (inactive). With COc1ccc(C(=O)N2C[C@@H](CO)[C@H](c3ccncc3)C2)cc1F the “activity change, negative = cytotoxicity” value was -8.96% (inactive). In the case of Cc1oc(-c2cccc(Oc3ccccc3)c2)nc1CN1CCOC(CCN)C1 (stereo not given), the Potency is reported as 25.1 µM (active). For COCCNC(=O)c1nc(-c2cc(Cl)cc(Cl)c2)c2ccccn12, the “activity change, negative = cytotoxicity” value was -29.4% (inactive). With COc1cc(NC(=O)c2cc3c(N4CCSCC4)nc(C)cn3n2)cc(OC)c1 the “activity change, negative = cytotoxicity” value was -19.2% (inactive). In the case of O=C(C1CCCC1)N1C[C@@H](CO)[C@H](c2ccncc2)C1, the “activity change, negative = cytotoxicity” value is reported as 2.17% (inactive). In the case of Cn1ncc2c(C(=O)NCC(F)(F)F)cc(-c3ccccc3F)nc21, the “activity change, negative = cytotoxicity” value is reported as -34.4% [at 138 µM] (inactive). In the case of CC(C)CN1C(=O)COC[C@@H]1[C@H](O)c1ccc(NC(=O)Cc2ccccc2)cc1, the “activity change, negative = cytotoxicity” value is reported as -11.9% [at 138 µM] (inactive).
